CHO-K1 Ca antag: nonselective inhibitor or artifact in parental CHO-K1 cells | ATP-induced calcium, Fluo-8 fluorescence | inhibition, % at 3 µM | 0.6% of 360,000 active | AID 602250;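 active = inhibition above a per-plate cutoff, the plate's mean sample inhibition plus 3 SD, cut at about 24% in these data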
NTR1 agonist: activates human neurotensin receptor 1; NTR1-U2OS beta-arrestin-GFP spot imaging, agonist mode; activation, % at 20 µM; 0.17% of 330,000 active;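 active = activation at or above 40% of the spot to cytoplasm intensity ratio, with at least 20 cells analyzed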
M1 PAM parental: counter-screen for M1 PAMs: effect in parental CHO-K1 cells; 0.02% of 360,000 active; activation, % at 3 µM; ATP EC20, Fluo-8 calcium fluorescence; 0% at ATP EC20, 100% at ATP max;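 active = activation above the run cutoff, the mean activation of all test compounds plus 3 SD, cut at about 40% in these data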;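 also: peak over basal fluorescence ratio in a 140 s read after ATP addition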
TMEM16A inh: inhibitors of mouse TMEM16A calcium-activated chloride channel | Q8BHY3 | HEK293 TMEM16A/YFP iodide influx fluorescence, ionomycin | normalized B-score (activity score, 25-100; higher = stronger inhibition) at 10 µM | 1.2% of 310,000 active | AID 588511;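 active = ratio plate-corrected score three or more library SD toward inhibition, starting fluorescence score within five deviations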;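 also: score derived from kinetic fluorescence span divided by baseline fluorescence per well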
Target sequence (Q8BHY3 whole entry, looked up): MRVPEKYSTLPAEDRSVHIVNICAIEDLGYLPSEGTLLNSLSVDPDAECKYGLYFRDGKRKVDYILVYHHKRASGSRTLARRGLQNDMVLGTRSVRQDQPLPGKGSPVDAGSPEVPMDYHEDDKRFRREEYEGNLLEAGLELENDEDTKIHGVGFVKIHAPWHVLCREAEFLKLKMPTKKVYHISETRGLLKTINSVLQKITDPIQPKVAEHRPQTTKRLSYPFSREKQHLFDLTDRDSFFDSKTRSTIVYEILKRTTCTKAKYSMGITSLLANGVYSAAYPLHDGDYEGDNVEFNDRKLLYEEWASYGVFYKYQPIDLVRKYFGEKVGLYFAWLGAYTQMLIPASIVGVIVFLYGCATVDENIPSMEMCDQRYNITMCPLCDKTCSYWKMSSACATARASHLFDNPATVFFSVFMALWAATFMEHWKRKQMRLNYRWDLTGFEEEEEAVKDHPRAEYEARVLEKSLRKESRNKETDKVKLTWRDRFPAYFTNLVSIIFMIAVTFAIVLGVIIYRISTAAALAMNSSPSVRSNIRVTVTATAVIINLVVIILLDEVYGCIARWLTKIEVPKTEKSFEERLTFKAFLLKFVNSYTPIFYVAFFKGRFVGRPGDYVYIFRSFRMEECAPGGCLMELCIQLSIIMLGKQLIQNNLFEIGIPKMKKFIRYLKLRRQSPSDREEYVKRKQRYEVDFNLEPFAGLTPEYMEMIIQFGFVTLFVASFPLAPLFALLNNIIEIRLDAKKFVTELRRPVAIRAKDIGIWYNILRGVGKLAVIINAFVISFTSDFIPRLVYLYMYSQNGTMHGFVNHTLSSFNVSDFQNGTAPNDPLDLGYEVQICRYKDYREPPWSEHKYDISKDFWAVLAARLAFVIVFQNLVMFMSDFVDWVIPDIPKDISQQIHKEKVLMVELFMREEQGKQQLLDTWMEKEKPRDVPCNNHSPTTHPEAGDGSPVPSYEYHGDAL
ANO1 activ: activators or potentiators of mouse TMEM16A chloride channel; HEK293 TMEM16A/YFP-H148Q/I152L, iodide quench fluorescence; hits give low values; B-score at 10 µM; AID 623877; 0.3% of 340,000 active; Q8BHY3;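 active = fluorescence-ratio B-score plate-corrected deviation score at least 3 library SD below zero, with starting fluorescence score within 5 deviations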;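 also: channel opened by trigger with iodide after compound preincubation; score built on the fluorescence ratio of max minus min over baseline; more negative score means more quench and so TMEM16A activation or potentiation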
M1 ag parental: nonselective activator or artifact in parental CHO-K1 cells; AID 602248; 0.48% of 360,000 active; Fluo-8 calcium fluorescence; scaled to maximal ATP response, vehicle zero; activation, % at 3 µM; in the data active = activation above about 15%;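 also: untransfected CHO-K1 host cells lacking M1 receptor as counterscreen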
TMEM16A reconf: reconfirmed blocker of mouse TMEM16A calcium-activated chloride channel. shares compounds with TMEM16A inh. HEK293 TMEM16A/YFP-H148Q, iodide quench fluorescence; ionomycin added to raise cell calcium. inhibition, % at 10 µM. 39% of 2,300 active. AID 652189;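 active = mean duplicate percent inhibition, scaled so buffer wells are 0 and the reference blocker 100, over three buffer SD above buffer mean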
HEK293 Ca mobil: calcium mobilization counter-screen hit for TMEM16A inhibitor series. AID 652231. calcium response (% of ionomycin), % at 10 µM. TMEM16A/YFP HEK293, Fluo4 calcium mobilization. 2% of 2,300 active. shares compounds with TMEM16A inh;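 active = duplicate-averaged calcium signal over 20% of the ionomycin maximum, relative to buffer baseline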;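 also: each well's signal is peak minus trough fluorescence divided by its pre-addition baseline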
Parental YFP cnt: counter-screen for TMEM16A inhibitors: effect in parental YFP-HEK293 cells; iodide YFP quench, ionomycin; shares compounds with TMEM16A inh; YFP ratio F(max-min)/F0 at 10 µM; 2,300 tested, under 10 active;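 active = yellow fluorescent protein signal ratio exceeding the buffer control mean by over 5 SD of those controls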;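 also: ratio is mean of duplicate wells from kinetic YFP trace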
ClC-1 rat inh: rat ClC-1 inhibition, TMEM16A specificity screen; ratio percent, % at 10 µM; shares compounds with TMEM16A inh; 2,300 tested, under 10 active; CHO ClC-1-YFP, iodide influx fluorescence quench; iodide control reads 0, buffer control 100;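 active = duplicate-mean ratio percent above the mean of iodide-only control wells, which defines zero, plus 5 of their SD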;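 also: higher percent means stronger block of ClC-1 iodide influx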
Numbers stand for hits; 0 = inactive; - = not tested or not shown. Compounds with a hit are over-represented: about 2.2% of the library has one in this group of screens.

SMILES	CHO-K1 Ca antag	NTR1 agonist	M1 PAM parental	TMEM16A inh	ANO1 activ	M1 ag parental	TMEM16A reconf	HEK293 Ca mobil	Parental YFP cnt	ClC-1 rat inh
CCc1ccc(C=C2SC(=S)N(CCCC(=O)Nc3ccc(C(=O)O)cc3)C2=O)cc1	0	-	0	-	-	0	-	-	-	-
CCN(CC)S(=O)(=O)c1ccc(-c2nnc(SCC(=O)Nc3cc(OC)cc(OC)c3)o2)cc1	0	0	0	100	0	0	0	0	0	0
Cc1ccc(C)c(OCC(=O)NCCNC(=O)COc2cc(C)ccc2C)c1	0	0	0	100	0	0	0	0	0	0
Cc1ccccc1NC(=S)NNC(=O)c1ccoc1C	0	0	0	100	0	0	0	0	0	0
COc1ccc(-c2nc3cnccn3c2NCc2ccccc2)cc1SC1CCCCC1	0	0	0	25	0	0	0	0	0	0
CCCCc1c(-c2ccccc2F)ncn1CCc1ccccc1OC	0	-	0	-	-	0	-	-	-	-
O=C(Cc1cccc(NC(=O)C2CCCN(C(=O)C3CCCCC3)C2)c1)Nc1ccc(C(=O)N2CCCCC2)cc1 (stereo not given)	0	-	0	-	-	0	-	-	-	-
Cc1ccc(S(=O)(=O)N2CCCCC2)cc1NC(=O)COC(=O)c1ccc(=O)[nH]c1	0	0	0	-	0	0	-	-	-	-
O=C(Nc1ccn(-c2ccccc2)n1)c1ccc(S(=O)(=O)N2CCCCCC2)cc1	0	0	0	25	0	0	0	0	0	0
CCOC(=O)c1ccc(NC(=O)CCc2nc(-c3ccccc3Cl)no2)cc1	0	0	0	100	0	0	38%	0	0	0
COc1ccc(C(=O)C(C)OC(=O)CNC(=O)c2ccco2)cc1 (stereo not given)	0	0	0	-	0	0	-	-	-	-
O=S(=O)(NC1CC(NS(=O)(=O)OCC(Cl)(Cl)Cl)C2CCCCC12)OCC(Cl)(Cl)Cl (stereo not given)	0	0	0	25	0	0	0	0	0	0
CCN(CC)C(=O)COc1ccc2oc(C)c(C(=O)OC(C)C)c2c1	0	0	0	0	0	0	0	0	0	0
COc1ccc(NC(=O)c2cccc(S(=O)(=O)N3CCc4ccccc43)c2)cn1	0	0	0	25	0	0	0	0	0	0
O=C(Nc1ccccc1O)c1ccc(C(=O)c2ccccc2)o1	0	0	0	0	0	0	-	-	-	-
CC(NC(=O)c1cccc(S(=O)(=O)N2CCCCCC2)c1)c1ccccc1 (stereo not given)	0	0	0	-	0	0	-	-	-	-
Cc1nnc2c3ccccc3c(-c3ccc(O)cc3)nn12	0	0	0	25	0	0	0	0	0	0
Cc1onc(-c2c(Cl)cccc2Cl)c1C(=O)NCc1ccco1	0	0	0	0	0	0	-	-	-	-
COc1ccccc1NC(=O)Cc1ccc(-c2ccccc2)cc1	0	0	0	25	0	0	0	0	0	0
CCCN(CCC)CCN1C(=O)C2C(C(=O)Nc3cccc(SC)c3)C3C=CC2(O3)C1C(=O)NC1CCCCC1 (stereo not given)	0	0	0	100	0	0	0	0	0	0
O=C(Nc1ccc(-c2nc3cccnc3s2)cc1)c1cccnc1Cl	0	0	0	0	0	0	-	-	-	-
CC1CCCN(C(=O)COC(=O)Cc2ccc(Cl)cc2)C1 (stereo not given)	0	0	0	0	0	0	-	-	-	-
Cc1ccccc1-c1cc(-c2ccccc2O)n[nH]1	0	0	0	25	0	0	0	0	0	0
CCOC(=O)c1cc2ccccc2n1CCN(CC)CC	0	0	0	25	0	0	0	0	0	0
CC1CCCN(C(=O)Cc2cn(Cc3cccc(Cl)c3)c3ccccc23)C1 (stereo not given)	0	0	0	100	0	0	24%	0	0	0
SMILES	CHO-K1 Ca antag	NTR1 agonist	M1 PAM parental	TMEM16A inh	ANO1 activ	M1 ag parental	TMEM16A reconf	HEK293 Ca mobil	Parental YFP cnt	ClC-1 rat inh
O=C(c1ccc2c(c1)OCO2)C1CCCN(Cc2ccc(OC(F)F)cc2)C1 (stereo not given)	0	0	0	25	0	0	21.0%	0	0	0
S=C(Nc1ccccc1)N1CCc2ccccc21	0	0	0	0	0	0	-	-	-	-
CCOC(=O)C1=C(CC)Nc2ccccc2N/C1=N\S(=O)(=O)c1ccc2ccccc2c1	0	0	0	0	0	0	-	-	-	-
CC(Oc1ccc(C(=O)c2ccccc2)cc1)C(=O)Nc1ccc(S(N)(=O)=O)cc1 (stereo not given)	0	0	0	100	0	17.5	53.5%	0	0	0
CC1CN(S(=O)(=O)c2ccc(C(=O)Nc3nc(-c4cc5ccccc5o4)cs3)cc2)CC(C)O1 (stereo not given)	0	0	0	25	0	0	0	0	0	0
O=C(O)c1cccc(CN2C(=O)c3ccccc3C2=O)c1	0	0	0	0	-	0	-	-	-	-
O=C(COC(=O)C1(c2ccc(F)cc2)CCCC1)Nc1ncc(C(F)(F)F)cc1Cl	0	0	0	100	0	0	55%	0	0	0
CC1Cc2[nH]c(=S)[nH]c(=O)c2C(c2ccc(F)cc2)O1 (stereo not given)	0	-	0	-	-	0	-	-	-	-
CCCCc1ncc(CN2CCC(CC3CCCCO3)(C(=O)OCC)CC2)[nH]1 (stereo not given)	0	0	0	0	0	0	-	-	-	-
CC(=O)Nc1cc2c(cc1C(=O)C(C)C)OCCO2	0	0	0	0	0	0	-	-	-	-
COc1ccc2cc3cc(C(=O)N4CCN(Cc5ccc6c(c5)OCO6)CC4)oc3nc2c1	0	0	0	25	0	0	0	0	0	0
COC(=O)c1sc(NC(=O)c2cc(-c3ccccc3)nc3ccccc23)c(C#N)c1C	0	0	0	100	0	0	42.0%	0	0	0
O=C(c1ccc2c(c1)OCO2)C1CCCN(Cc2cccc(C(F)(F)F)c2)C1 (stereo not given)	0	0	0	0	0	0	-	-	-	-
Cc1nc(CSc2nsc(/C=C/N(C)C)c2C#N)cs1	0	-	0	-	0	0	-	-	-	-
COc1cc(NC(=O)COc2cc(O)c3c(c2)OC(C)(C)CC3=O)cc(OC)c1OC	37	0	0	100	0	18	20%	0	0	0
